Assay results: PubChem BioAssay (NCI)
About 83,000 compounds went through this panel and 20% of them were active in at least one assay; those are over-represented in the sample as a whole.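 Single-dose data. Exposure time 48 hours. Values below 10 considered active.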 Calls of active or inactive are those of the source.

Key:
Assay in all cases: NCI-60 one-dose screen, 48 h (100 = growth as untreated, 0 = no growth, -100 = all killed)
Conditions in all cases: 10 µM unless noted
DU-145 prostate = test system: DU-145 prostate
K-562 leukemia = test system: K-562 leukemia
MALME-3M melanoma = test system: MALME-3M melanoma
MDA-MB-231 breast = test system: MDA-MB-231 breast
RXF 393 renal = test system: RXF 393 renal
SF-268 CNS = test system: SF-268 CNS
SF-295 CNS = test system: SF-295 CNS
SF-539 CNS = test system: SF-539 CNS
M14 melanoma = test system: M14 melanoma

Measured: growth

CCN(CC)CCCNc1nc(C)cc(Nc2ccc3nc(C)cc(N)c3c2)n1
inactive: DU-145 prostate 116% | K-562 leukemia 106% | MALME-3M melanoma 107% | MDA-MB-231 breast 103% | RXF 393 renal 117% | SF-268 CNS 92.9% | SF-295 CNS 95.1% | SF-539 CNS 103% | M14 melanoma 96.6%

Nc1ccccc1C#C/C=C\C#Cc1cccc(O)c1
inactive: DU-145 prostate 73.1% | K-562 leukemia 30.9% | MALME-3M melanoma 51.6% | MDA-MB-231 breast 39.7% | RXF 393 renal 59% | SF-268 CNS 65.3% | SF-295 CNS 40.2% | SF-539 CNS 42.9% | M14 melanoma 31.5%

c1ccc2c(c1)Oc1ccccc1C2C1c2ccccc2Oc2ccccc21
inactive: DU-145 prostate 93.6% | K-562 leukemia 93.6% | MALME-3M melanoma 108% | MDA-MB-231 breast 93.1% | RXF 393 renal 94.2% | SF-268 CNS 97.2% | SF-295 CNS 96.1% | SF-539 CNS 96.5% | M14 melanoma 99.1%

O=C1CCCCN1CCCCC#Cc1ccccc1C#Cc1ccc([N+](=O)[O-])cc1
inactive: DU-145 prostate 71.1% | K-562 leukemia 33.9% | MALME-3M melanoma 55.7% | MDA-MB-231 breast 59.3% | RXF 393 renal 23.5% | SF-268 CNS 40.3% | SF-295 CNS 75.9% | SF-539 CNS 37.6% | M14 melanoma 59.5%

Cc1cccc2cc(/C=C/C(=O)/C=C/c3ccc(Cl)cc3)c(=O)[nH]c12
inactive: DU-145 prostate 39.1% | K-562 leukemia 10.8% | MALME-3M melanoma 106% | MDA-MB-231 breast 25.7% | RXF 393 renal 36.8% | SF-268 CNS 62% | SF-295 CNS 83.8% | SF-539 CNS 69.7% | M14 melanoma 30.5%

O=C1CCC/C=C\C[C@H]2C=CC(=O)/C2=C/C[C@H](C/C=C\CC(F)(F)F)O1
inactive: MDA-MB-231 breast 17.7%
active: DU-145 prostate -3.69% | K-562 leukemia 3.68% | MALME-3M melanoma -12% | RXF 393 renal -85.4% | SF-268 CNS -1.48% | SF-295 CNS -19.7% | SF-539 CNS -40.1% | M14 melanoma -15.2%

COC(=O)CCCCN=Cc1c(O)c(O)c(C(C)C)c2cc(C)c(-c3c(C)cc4c(C(C)C)c(O)c(O)c(C=NCCCCC(=O)OC)c4c3O)c(O)c12
inactive: DU-145 prostate 24.3% | K-562 leukemia 10.3% | MALME-3M melanoma 42.5% | SF-268 CNS 24.2% | SF-539 CNS 24.2% | M14 melanoma 22.9%
active: MDA-MB-231 breast 6.38% | RXF 393 renal 8.84% | SF-295 CNS 2.79%

CCN(Cc1ccc(CN(CC)C(=O)C(Cl)(Cl)Cl)cc1)C(=O)C(Cl)(Cl)Cl
inactive: DU-145 prostate 97.7% | K-562 leukemia 27% | MALME-3M melanoma 68.4% | MDA-MB-231 breast 98.2% | RXF 393 renal 101% | SF-268 CNS 80.5% | SF-295 CNS 76.4% | SF-539 CNS 101% | M14 melanoma 89.9%

COC(=O)CCCCCCN=Cc1c(O)c(O)c(C(C)C)c2cc(C)c(-c3c(C)cc4c(C(C)C)c(O)c(O)c(C=NCCCCCCC(=O)OC)c4c3O)c(O)c12
inactive: DU-145 prostate 30.6% | K-562 leukemia 10.5% | MALME-3M melanoma 68.5% | MDA-MB-231 breast 11.9% | RXF 393 renal 36.2% | SF-268 CNS 32.8% | SF-539 CNS 15.2% | M14 melanoma 27%
active: SF-295 CNS 7.26%

O=C(/C=C/CN1CCCCC1)Nc1cc2c(Nc3ccc(F)c(Cl)c3F)ncnc2cc1OCCOC(F)F
active: K-562 leukemia 7.24% | MDA-MB-231 breast -4.23% | RXF 393 renal -17.1%
inactive: DU-145 prostate 17.6% | MALME-3M melanoma 25.8% | SF-268 CNS 16.1% | SF-295 CNS 28.1% | SF-539 CNS 16.8% | M14 melanoma 34.2%

COc1cc(-c2csc(NC(=O)c3cc(C(F)(F)F)cc(C(F)(F)F)c3)n2)cc(OC)c1OC
active: MALME-3M melanoma 3.36%
inactive: DU-145 prostate 35% | K-562 leukemia 14.4% | MDA-MB-231 breast 41.1% | RXF 393 renal 56.7% | SF-268 CNS 35.4% | SF-295 CNS 33.9% | SF-539 CNS 56% | M14 melanoma 32.3%

COc1ccc2c(c1)NC(=O)CN2c1nc(C)nc2ccccc12
inactive: MALME-3M melanoma 67.6% | MDA-MB-231 breast 11.6% | RXF 393 renal 55.1% | SF-268 CNS 24.4% | SF-295 CNS 14.2% | M14 melanoma 10.8%
active: DU-145 prostate -0.215% | K-562 leukemia 9.83% | SF-539 CNS -0.932%

Nc1cccc2c1CN(C1CCC(=O)NC1=O)C2=O (stereo not given)
active: RXF 393 renal -17.4%
inactive: DU-145 prostate 107% | K-562 leukemia 132% | MALME-3M melanoma 119% | MDA-MB-231 breast 107% | SF-268 CNS 102% | SF-295 CNS 116% | SF-539 CNS 94.7% | M14 melanoma 101%

O=[N+]([O-])c1ccc(S(=O)(=O)N2CCN(c3ccnc4cc(Cl)ccc34)CC2)c([N+](=O)[O-])c1
inactive: DU-145 prostate 92.3% | K-562 leukemia 18% | MALME-3M melanoma 76.2% | MDA-MB-231 breast 85.3% | RXF 393 renal 74% | SF-268 CNS 86% | SF-295 CNS 100% | SF-539 CNS 93.5% | M14 melanoma 92.2%

CC(CCc1ccccc1)NC(=O)c1n[nH]c(=O)c2ccccc12 (stereo not given)
inactive: DU-145 prostate 110% | K-562 leukemia 77.3% | MALME-3M melanoma 116% | MDA-MB-231 breast 101% | RXF 393 renal 144% | SF-268 CNS 112% | SF-295 CNS 107% | SF-539 CNS 98.6% | M14 melanoma 104%

CC(Br)C(Br)c1cc2c(cc1Br)OCO2 (stereo not given)
inactive: DU-145 prostate 108% | K-562 leukemia 112% | MALME-3M melanoma 100% | MDA-MB-231 breast 110% | RXF 393 renal 104% | SF-268 CNS 99.6% | SF-295 CNS 98.5% | SF-539 CNS 91.1% | M14 melanoma 94.3%

O=C1C2=C(C(=O)c3c(O)ccc(O)c31)N(c1cccnc1)Cc1ccccc1O2
active: DU-145 prostate -96.6% | K-562 leukemia -9.44% | MALME-3M melanoma -80.5% | MDA-MB-231 breast -68.9% | RXF 393 renal -78.8% | SF-268 CNS 1.4% | SF-539 CNS -56.1% | M14 melanoma -78%
inactive: SF-295 CNS 37.9%

O=C(CSc1nc(-c2ccc(Cl)cc2)cn1-c1ccc(Cl)cc1)c1ccc(Br)cc1
inactive: DU-145 prostate 90.9% | K-562 leukemia 86.4% | MALME-3M melanoma 94% | MDA-MB-231 breast 60.1% | RXF 393 renal 67.9% | SF-268 CNS 78.1% | SF-295 CNS 52.1% | SF-539 CNS 84.7% | M14 melanoma 89.1%

CCCS(=O)(=O)c1nc(NC2CC2)cc(-c2ccc3c(ccn3C3CC(C)(C)NC(C)(C)C3)c2)n1
active: DU-145 prostate 8.45% | K-562 leukemia -52.6% | MALME-3M melanoma -56.3% | MDA-MB-231 breast -78.8% | RXF 393 renal -87.3% | SF-268 CNS -48.7% | SF-295 CNS -48.9% | SF-539 CNS -88.1% | M14 melanoma -78.2%

ClC1=C(Cl)C(Cl)=C(Cl)C1=Cc1ccc(Cl)cc1Cl
active: DU-145 prostate -5.47% | K-562 leukemia 0.397% | MALME-3M melanoma -30.8% | MDA-MB-231 breast -10.8% | RXF 393 renal -94.8% | SF-268 CNS -43.4% | SF-295 CNS -16.6% | SF-539 CNS -30% | M14 melanoma -30.1%

COC(=O)c1ccc(C)cc1
inactive: DU-145 prostate 103% | K-562 leukemia 102% | MALME-3M melanoma 108% | MDA-MB-231 breast 107% | RXF 393 renal 106% | SF-268 CNS 97.9% | SF-295 CNS 102% | SF-539 CNS 103% | M14 melanoma 116%

COc1ccc(N=C2NN=C(c3ccc(F)cc3)CS2)cc1OC
inactive: DU-145 prostate 103% | K-562 leukemia 107% | MALME-3M melanoma 104% | MDA-MB-231 breast 91.6% | RXF 393 renal 78.3% | SF-268 CNS 116% | SF-295 CNS 90.8% | SF-539 CNS 102% | M14 melanoma 105%

CCN(CC)S(=O)(=O)c1ccc2[nH]c(=O)cc(C(=O)Nc3ccc(OC)cc3OC)c2c1
inactive: DU-145 prostate 157% | K-562 leukemia 115% | MALME-3M melanoma 118% | MDA-MB-231 breast 98.3% | SF-268 CNS 95% | SF-295 CNS 97.9% | SF-539 CNS 133% | M14 melanoma 109%
active: RXF 393 renal 9.24%

CCC#CC[C@H]1C/C=C2/C(=O)C=C[C@@H]2C/C=C\CCCC(=O)O1
inactive: MDA-MB-231 breast 16.1%
active: DU-145 prostate 9.38% | K-562 leukemia 2.38% | MALME-3M melanoma 1.52% | RXF 393 renal -65.4% | SF-268 CNS 5.57% | SF-295 CNS 4.47% | SF-539 CNS 8.07% | M14 melanoma 2.84%

O=S(=O)(NCCNc1cc(-c2cn(-c3ccccc3)nc2-c2ccccc2)ccn1)c1cccc2ccccc12
inactive: DU-145 prostate 68.9% | K-562 leukemia 20.7% | MALME-3M melanoma 60.7% | MDA-MB-231 breast 40% | RXF 393 renal 55.3% | SF-268 CNS 55% | SF-295 CNS 35.9% | SF-539 CNS 56.9% | M14 melanoma 42.9%

O=C(Nc1ccc(I)cc1)c1cccc([N+](=O)[O-])c1O
inactive: DU-145 prostate 32.5% | K-562 leukemia 14.7% | MDA-MB-231 breast 16.8% | RXF 393 renal 31.1% | SF-268 CNS 24.1% | SF-539 CNS 14.8% | M14 melanoma 15.7%
active: MALME-3M melanoma -4.07% | SF-295 CNS 4.77%

CCCCCCCN(CCCCCCC)C(=N)c1ccc(OC)c2ccccc12
active: DU-145 prostate -96.4% | K-562 leukemia -47.9% | MALME-3M melanoma -72% | MDA-MB-231 breast -77.2% | RXF 393 renal -94.5% | SF-268 CNS -91% | SF-295 CNS -89.9% | SF-539 CNS -88% | M14 melanoma -85.9%

NC(N)=NC(N)=Nc1ccccc1-c1ccccc1
inactive: DU-145 prostate 114% | K-562 leukemia 104% | MALME-3M melanoma 110% | MDA-MB-231 breast 116% | RXF 393 renal 112% | SF-268 CNS 113% | SF-295 CNS 113% | SF-539 CNS 110% | M14 melanoma 108%

C/C(=C\c1csc(C)n1)[C@@H]1C[C@@H]2O[C@]2(C)CCC[C@H](C)[C@H](O)[C@@H](C)C(=O)C(C)(C)[C@@H](O)CC(=O)N1
inactive: MALME-3M melanoma 66.3%
active: DU-145 prostate -78.9% | K-562 leukemia 1.67% | MDA-MB-231 breast -54.7% | RXF 393 renal -83.3% | SF-268 CNS -47.8% | SF-295 CNS -64.6% | SF-539 CNS -87.4% | M14 melanoma -44.1%

Cc1c(C(=O)NCc2ccccc2)[n+](=O)c2cc(F)ccc2n1[O-]
inactive: DU-145 prostate 99.8% | K-562 leukemia 214% | MALME-3M melanoma 114% | MDA-MB-231 breast 111% | RXF 393 renal 33.1% | SF-268 CNS 111% | SF-295 CNS 88.4% | SF-539 CNS 103% | M14 melanoma 99.5%
